Test results: PubChem BioAssay AID1252 (The Scripps Research Institute Molecular Screening Center, 2008)
This is one part of the list. Activity calls are given as the source filed them.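 Rule for the calls: active = over 50% activation at some tested dose; inactive = under 50% activation at every tested dose.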

Assay: Hsp70 transcriptional activators, dose response, cell-based, HeLa, Hsp70 promoter luciferase, luminescence, triplicate (AID 1252)
Conditions: HeLa hsp70.1pr-luc reporter; series mostly up to 99 µM; activation: at the top concentration

activation, inactive:
O=C(/C=C/Sc1ncn[nH]1)c1ccc(Cl)cc1 3.8%
COCCn1c(C)cc(C(=O)CSc2nc3ccccc3c(=O)n2C(C)COC)c1C (centres undefined) -0.3%
COc1ccc(CS(=O)/C(Cl)=C(/Cl)C(=O)Nc2ccc(OC)nc2)cc1 (centres undefined) -0.5%
COc1ccc(NC(=O)/C(Cl)=C(/Cl)S(=O)Cc2ccc(C)cc2)cn1 (centres undefined) 1.6%
